# Measured values: ChEMBL document CHEMBL4513156, “CO-ADD screening of NCPRI (Romania) compounds”
# Potency and affinity values are given separately.
# Columns and labels:
# [1] = test system: Klebsiella pneumoniae; details: Concentration 32 ug.mL-1; ASSAY_TEST Inhibition of Bacterial Growth; detection method Absorption (OD600); MEDIA CAMHB; plate type 384well; NBS; CORNING #3640; time 18 hr
# [2] = test system: Candida albicans; details: 32 ug/mL
# [3] = test system: Cryptococcus neoformans; details: Concentration 32 ug.mL-1; ASSAY_TEST Inhibition of Fungal Growth; detection method Resazurin; Absorption (OD600-OD570); plate type 384well; NBS; CORNING #3640
SMILES,Inhibition [1],Inhibition [2],Inhibition [3]
COC(=O)C[C@H]1[C@H](/C=N\NC(=O)c2ccncc2)[C@@H](O[Si](C)(C)C(C)(C)C)C[C@@H]1Cl,21.45%,1.67%,-101.31%
O=C(NNC(=O)c1cccc([N+](=O)[O-])c1C(=O)O)c1ccncc1,15.09%,1.9%,-5.54%
O=C1C[C@@H]2[C@@H](C=NNC(=O)c3ccncc3)[C@@H](C[C@H]2Cl)O1,20.62%,2.47%,-98.94%
O=C(N/N=C1/C[C@@H]2[C@@H](C(=O)O)[C@H]1C[C@H]2Cl)c1ccncc1,18.24%,7.78%,-56.2%
O=C(N/N=C1/C[C@@H]2[C@H](COC(c3ccccc3)(c3ccccc3)c3ccccc3)C[C@H](COC(c3ccccc3)(c3ccccc3)c3ccccc3)[C@@H]2C1)c1ccncc1,-5.52%,2.84%,-17.15%
CC(C)(C)[Si](C)(C)O[C@H](/C=C/[C@@H]1[C@@H](CC=NNC(=O)c2ccncc2)[C@@H](O)C[C@H]1O[Si](C)(C)C(C)(C)C)CCc1ccccc1,11.71%,0.84%,-66.75%
CC(C)(C)[Si](C)(C)OCC1C2C[C@H]3C1[C@@H]3/C2=N/NC(=O)c1ccncc1 (stereo partly drawn),15.16%,-2%,-48.28%
O=C(N/N=C/C[C@@H]1[C@@H](/C=C/[C@@H](O)COc2ccccc2)[C@H](O)C[C@@H]1O)c1ccncc1,13.01%,0.82%,-89.18%
COC(=O)CCCCCC[C@@H]1[C@@H](/C=N/NC(=O)c2ccncc2)[C@H](OC(=O)c2ccccc2)C[C@@H]1O,15.74%,0.87%,-95.25%
O=C(NN=CC[C@@H]1[C@@H](/C=C/[C@@H](O)CCc2ccccc2)[C@H](O)C[C@@H]1O)c1ccncc1,16.12%,-1.24%,-90.23%
O=C(ON/N=C/[C@@H]1[C@@H]2C[C@H](Cl)[C@H]1C[C@H]2O)c1ccncc1,14.1%,5.82%,-97.88%
O=C(N/N=C1/C2C[C@H]3C(C2CO)[C@H]13)c1ccncc1 (stereo partly drawn),15.76%,0.37%,-50.92%
O=C(NNC(=O)[C@@H]1C[C@H](C(=O)O)[C@@H]2CCC[C@@H]21)c1ccncc1,17.49%,2.57%,-51.45%
O=C(NNC(=O)c1ccc([N+](=O)[O-])cc1C(=O)O)c1ccncc1,17.92%,3.64%,-51.18%
O=C(N/N=C/C[C@@H]1[C@@H](CO)[C@H](O)C[C@@H]1O)c1ccncc1,16.63%,0.37%,-75.19%
O=C(N/N=C1\CC[C@@H]2[C@H]1[C@H](OC(=O)c1ccccc1)C[C@@H]2OC(=O)c1ccccc1)c1ccncc1,13.57%,12.8%,-65.69%
O=C(NN=C[C@H]1[C@@H]2CCO[C@@H]2C[C@@H]1O)c1ccncc1,9.72%,2.27%,-54.08%
O=C(NNC(c1ccccc1)(c1ccccc1)c1ccccc1)c1ccncc1,4.48%,3.62%,-75.72%
O=C(N/N=C/[C@@H]1C[C@H](CO)[C@@H]2CCC[C@@H]21)c1ccncc1,17.88%,0.02%,-36.93%
O=C(NN=CC[C@H]1[C@H](CO)[C@@H](O)C[C@H]1O)c1ccncc1,13.38%,0.85%,-70.97%
O=C(N/N=C/COc1cccc(Cl)c1)c1ccncc1,5.99%,1.44%,-88.39%
O=C(NN=CC[C@@H]1[C@@H](COC2CCCCO2)[C@H](OC2CCCCO2)C[C@@H]1O)c1ccncc1 (stereo partly drawn),4.99%,1.39%,-44.06%
O=C(N/N=C1/C2C[C@H]3C(C2C(=O)O)[C@@H]13)c1ccncc1 (stereo partly drawn),8.85%,0.22%,-16.35%
O=C(N/N=C1/C[C@H]2[C@H](CO)[C@@H]1C[C@@H]2Cl)c1ccncc1,18.7%,2.15%,-80.47%
CC(C)(C)[Si](C)(C)OC[C@H]1[C@H](CC=NNC(=O)c2ccncc2)[C@H](O)C[C@@H]1O[Si](C)(C)C(C)(C)C,19.31%,3.64%,-64.37%
O=C(NNC(=O)[C@@H]1C[C@H](C(=O)O)[C@@H]2CC=C[C@@H]21)c1ccncc1,15.82%,1.29%,-37.2%
